Compound activity (PubChem)
E coli growth-1 = E. coli V3065 growth inhibition, primary screen, counter-screen for AddAB inhibitor project, absorbance, OD600; 330,000 tested, 0.27% active; inhibition, % at 11.9 µM; 18 h; AID 449728, 2010;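 active means inhibition above the campaign's mean inhibition across all tested compounds plus 3 SD, cut at about 9.9% in these data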;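 further: uninfected addAB+ strain grown without phage in ampicillin broth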
phage Ecoli inh = growth loss of phage-infected E. coli, primary screen, RecBCD inhibitor project, absorbance, with phage, HTS; 360,000 tested, 0.26% active; AID 651602, 2012; inhibition, % at 11.9 µM; in the data active means inhibition above about 11%
E coli growth-2 = E. coli growth inhibition, primary screen, OD600; Escherichia coli growth, 23 h; hits give low values; OD600 absorbance (concentration not given with the values); 330,000 tested, 0.21% active; AID 1053175, 2014;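 active means OD600 absorbance below the run mean of sample wells minus 3.6 SD, in any replicate, cut at about 0.56 in these data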
AddAB inh = growth inhibition of E. coli expressing H. pylori AddAB, primary screen, AddAB inhibitor project, absorbance; 330,000 tested, 0.29% active; inhibition, % at 11.9 µM; in the data active means inhibition above about 12%
Tat export inh = E. coli Tat export inhibitors, primary screen, MC4100, TorA-mCherry reporter, fluorescence, single point | inhibition, % at 10 µM | 340,000 tested, 0.036% active | AID 488895, 2010;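 active means mean replicate inhibition at least 50% and at least half of replicates individually reaching 50%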;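 further: exported cargo escapes ClpAP degradation while cytoplasmic cargo is degraded and loses fluorescence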
AddAB conf = growth loss of phage-infected E. coli expressing H. pylori AddAB, confirmation, AddAB inhibitor project, absorbance, E. coli V3065, T4 phage, triplicate; OD; T4 phage with gene 2 nonsense mutations; inhibition, % at 11.9 µM; 880 tested, 64% active; shares compounds with AddAB inh;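 active means mean inhibition above a set limit taken from the earlier primary screen, cut at about 13% in these data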;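 further: higher means less bacterial growth since AddAB block lets phage replicate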
RecBCD counter = growth loss of RecBCD+ E. coli with mutant T4 phage, counter-screen for AddAB inhibitor project, absorbance, V66 E. coli | shares compounds with AddAB inh | OD growth | inhibition, % at 11.9 µM | 880 tested, 73% active | AID 488955, 2010;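 active means mean inhibition above the mean of solvent-only control wells plus 3 SD, cut at about 4% in these data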;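 further: optical density read after an 18 h incubation at 37 °C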
bact viab count = bacterial viability inhibition counter-screen, confirmation, counter-screen for AddAB inhibitor project, absorbance. shares compounds with AddAB inh. 880 tested, 35% active. AID 488956, 2010. inhibition, % at 11.9 µM. absorbance (AddAB counterscreen); in the data active means inhibition above about 25%
RecBCD conf = growth loss of phage-infected RecBCD+ E. coli, confirmation, RecBCD inhibitor project, absorbance, E. coli V66, T4 gene 2 phage; AID 651982, 2013; E. coli V66 + T4 2- phage, growth OD; 890 tested, 45% active; inhibition, % at 11.9 µM; shares compounds with phage Ecoli inh;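 active means mean inhibition over triplicates exceeding the hit threshold derived in the original primary screen, cut at about 11% in these data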
Ecoli viability = E. coli viability inhibition, counter-screen for RecBCD inhibitor project, absorbance, high throughput. inhibition, % at 11.9 µM. 890 tested, 29% active. shares compounds with phage Ecoli inh. absorbance (OD) growth; in the data active means inhibition above about 20%;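 further: E. coli strain V66 grown with compound alone and no phage infection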
AddAB counter = growth loss of phage-infected AddAB-carrying E. coli, confirmation, counter-screen for RecBCD inhibitor project, absorbance, E. coli V3065, T4 phage | AID 651984, 2013 | shares compounds with phage Ecoli inh | 890 tested, 45% active | inhibition, % at 11.9 µM | E. coli expressing H. pylori AddAB + T4 phage, OD growth; gene 2 mutant T4, recBCD-deleted host;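 active means mean inhibition above the solvent-only control wells' mean plus 3 SD, cut at about 22% in these data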;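 further: higher means less bacterial growth from phage killing when AddAB is blocked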
A number is an active result. Rows were chosen to be rich in hits. Some 0.5% of all compounds tested hit in one or more screens of this group.

Screening CC(C)CC1CN=C(Nc2ccccc2)N1CCC1CCCCC1 (configuration not stated) returned E coli growth-2 inactive.
Cc1ccc(Cl)cc1N1CCN(C(=O)C(=O)N2CCCCC2)CC1 was read as E coli growth-1 inactive, phage Ecoli inh inactive, E coli growth-2 inactive, AddAB inh inactive and Tat export inh inactive.
For Cc1c(Cl)cccc1NC(=S)N1CCN(c2ncccn2)CC1 the results were E coli growth-1 inactive, phage Ecoli inh inactive, E coli growth-2 inactive, AddAB inh inactive and Tat export inh inactive.
`O=[N+]([O-])c1ccc(-c2ccn[nH]2)o1` gave E coli growth-1 100, phage Ecoli inh 98, E coli growth-2 0.062, AddAB inh 100, Tat export inh inconclusive, AddAB conf 102, RecBCD counter 100, bact viab count 101, RecBCD conf 105, Ecoli viability 106 and AddAB counter 106.
CN(C)c1ccc(O)c2c1CC1CC3[C@@H](N(C)C)C(=O)C(C(N)=O)=C(O)[C@]3(O)C(=O)C1=C2O (some centres not stated) was read as E coli growth-1 102.4, phage Ecoli inh 98.8, AddAB inh 99.0, Tat export inh 148.9, AddAB conf 99.4, RecBCD counter 97.8, bact viab count 100.0, RecBCD conf 93.2, Ecoli viability 102.7 and AddAB counter 103.4.
Cc1cc(C)nc(NC(=O)C=Cc2ccc3c(c2)OCO3)c1 was read as E coli growth-2 inactive.
`Cc1nnc(NS(=O)(=O)c2ccc(N)cc2)s1` gave E coli growth-1 inactive, phage Ecoli inh 12, E coli growth-2 inactive, AddAB inh inactive, Tat export inh inactive, RecBCD conf inactive, Ecoli viability inactive and AddAB counter 27.
`O=C(CNC(=O)c1ccccc1)N/N=C/c1ccc([N+](=O)[O-])o1` gave E coli growth-1 23, phage Ecoli inh 20, AddAB inh 28, Tat export inh inactive, AddAB conf 98, RecBCD counter 10, bact viab count 29, RecBCD conf 15, Ecoli viability inactive and AddAB counter 82.
`CN1CCN(C(c2ccc(Br)cc2)c2cc(Cl)c3cccnc3c2O)CC1` (configuration not stated) gave E coli growth-1 23.4, phage Ecoli inh 13.0, AddAB inh 22.3, Tat export inh inactive, AddAB conf inactive, RecBCD counter 10.7, bact viab count inactive, RecBCD conf inactive, Ecoli viability inactive and AddAB counter inactive.
For CCc1nnc(NS(=O)(=O)c2ccc(N=Cc3c(C)[nH]n(-c4ccc(C)c(C)c4)c3=O)cc2)s1 the results were E coli growth-1 12, phage Ecoli inh 11, AddAB inh 16, Tat export inh inactive, AddAB conf inactive, RecBCD counter 4.5, bact viab count inactive, RecBCD conf inactive, Ecoli viability inactive and AddAB counter 23.
For CC(=NNC(=S)N1CCC1)c1ccccn1 the results were phage Ecoli inh 41, Tat export inh inactive, RecBCD conf 43, Ecoli viability 52 and AddAB counter 41.
For S=c1nc[nH]c2nc[nH]c12 the results were E coli growth-1 24, phage Ecoli inh 25, E coli growth-2 inactive, AddAB inh 80, Tat export inh inactive, AddAB conf 63, RecBCD counter 24, bact viab count 50, RecBCD conf 37, Ecoli viability 40 and AddAB counter 71.
`CCOC(=O)c1c[nH]c2c([N+](=O)[O-])cc(OC)cc2c1=O` gave phage Ecoli inh 12.4, E coli growth-2 0.455, Tat export inh inactive, RecBCD conf inactive, Ecoli viability inactive and AddAB counter 44.2.
For CCOC(=O)c1cn(-c2ccc([N+](=O)[O-])cc2)c2cc(Cl)c([N+](=O)[O-])cc2c1=O the results were E coli growth-1 inactive, phage Ecoli inh inactive, E coli growth-2 inactive, AddAB inh inactive and Tat export inh inactive.
C=CC1c2cccc(C)c2N(S(=O)(=O)c2ccc(C)cc2)C(c2ccc(OC(C)=O)cc2)C1(C#N)C#N (configuration not stated) was read as E coli growth-2 inactive.
`FC(F)Sc1ccc(NC(=S)NC(c2ccccc2)c2ccccc2)cc1` gave E coli growth-1 inactive, phage Ecoli inh inactive, E coli growth-2 inactive, AddAB inh inactive and Tat export inh inactive.
Screening Cc1[nH]nc(-c2cccnc2)c1N=NN(C)C returned phage Ecoli inh 98.8, Tat export inh 142.1, RecBCD conf 103.5, Ecoli viability 103.8 and AddAB counter 102.4.
For CCN1CCN(C(c2ccc(C(F)(F)F)cc2)c2ccc3cccnc3c2O)CC1 (configuration not stated) the results were E coli growth-1 38.2, phage Ecoli inh 20.9, E coli growth-2 inactive, AddAB inh 26.4, Tat export inh inactive, AddAB conf inactive, RecBCD counter 11.6, bact viab count inactive, RecBCD conf inactive, Ecoli viability inactive and AddAB counter inactive.
